Drawing on PubChem BioAssay (NCI), this text covers growth for 14 compounds.

The panel holds about 83,000 compounds, 20% with a hit somewhere; the sample as a whole holds those more often.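 Each cell line was grown in a 96-well plate and treated with one concentration of compound for 48 hours. Values below 10 were considered active.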 Unmarked numbers belong to inactive results. Activity calls are given as the source filed them.

Test systems include T-47D breast; BT-549 breast; MDA-MB-435 melanoma; SW-620 colon; MCF7 breast; HCT-116 colon; HCC-2998 colon; KM12 colon.
What all share (assay): NCI-60 one-dose screen, 48 h (100 = growth as untreated, 0 = no growth, -100 = all killed)
Holding throughout (conditions): 10 µM unless noted

Take `NC(=O)CSc1oc(-c2ccccc2)nc1S(=O)(=O)c1ccc(Br)cc1`: the growth is 57.8% in the assay on T-47D breast; 62.1% in the assay on BT-549 breast; 81% in the assay with MDA-MB-435 melanoma; 94.4% with SW-620 colon; 75% in the assay with MCF7 breast; 50.6% with HCT-116 colon. Moreover, the growth in the assay on HCC-2998 colon was 93.3%; in the assay on KM12 colon, 89%.

Regarding `O=C(CN1CCOCC1)Nc1nc(-c2cc3ccccc3oc2=O)cs1`, the growth was 111% in the assay on T-47D breast; 98.5% with BT-549 breast; 104% with MDA-MB-435 melanoma; 101% in the assay with SW-620 colon; 79.2% in the assay with MCF7 breast; 99% in the assay on HCT-116 colon. Moreover, the growth in the assay on HCC-2998 colon is 103%; in the assay on KM12 colon it was 100%.

As for `COC(=O)c1nc(-c2ccccc2)oc1S(=O)(=O)Cc1ccccc1`, the growth in the assay with T-47D breast is 59.9%; with BT-549 breast, 80.1%; in the assay with MDA-MB-435 melanoma, 100%; in the assay with SW-620 colon, 32.9%; in the assay on MCF7 breast, 78.5%; with HCT-116 colon it was 68.9%. Moreover, the growth was 111% with HCC-2998 colon and 96.4% in the assay with KM12 colon.

Consider `O=C(NCCCl)Nc1ncccc1OCc1ccccc1`, for which the growth is 97.9% with T-47D breast; 105% with BT-549 breast; 97.1% in the assay with MDA-MB-435 melanoma; 99% with SW-620 colon; 96.3% with MCF7 breast; 101% in the assay with HCT-116 colon. For the same compound, the growth in the assay on HCC-2998 colon is 102%; in the assay on KM12 colon it was 108%.

Consider `CCOc1nc(-c2ccccc2)cc2c(O)c(C(=O)N/N=C/c3ccccc3)[nH]c(=O)c12`, for which the growth is 110% with T-47D breast; 167% in the assay with BT-549 breast; 123% in the assay with MDA-MB-435 melanoma; 100% in the assay on SW-620 colon; 101% with MCF7 breast; 111% with HCT-116 colon. Also, the growth was 8.59% (active) in the assay on HCC-2998 colon and 109% with KM12 colon.

As for `CCCNC(=O)Nc1ccc2cc3ccc(NC(=O)NCCC)cc3nc2c1`, the growth in the assay on T-47D breast was 46.6%; in the assay on BT-549 breast, 82.1%; with MDA-MB-435 melanoma, 77.4%; in the assay on SW-620 colon it was 92%; with MCF7 breast it was 62.6%; with HCT-116 colon it was 76.3%. The figures for the growth in the assay with HCC-2998 colon and with KM12 colon were 98.4% and 70.9%, respectively.

In the case of `CCCCCCCCCc1ccc(OCCOCCOCCOCCOCCOCCOCCOCCOCCO)cc1`, the growth in the assay on T-47D breast was 116%; with BT-549 breast it was -9.07% (active); with MDA-MB-435 melanoma it was 7.48% (active); in the assay with SW-620 colon, 19.1%; with MCF7 breast it was 10.9%; in the assay on HCT-116 colon, 11%. For the same compound, the growth was 23.3% in the assay on HCC-2998 colon and 13.3% in the assay on KM12 colon.

As for `Cc1sc2nc(NCCc3c[nH]c4ccc(Cl)cc34)[nH]c(=O)c2c1C`, the growth with T-47D breast is 44.9%; in the assay on BT-549 breast it was 74.2%; in the assay with MDA-MB-435 melanoma, 39.7%; in the assay on SW-620 colon it was 9.09% (active); with MCF7 breast, 32.2%; in the assay on HCT-116 colon, 24.5%. Further, the growth in the assay on HCC-2998 colon is 21.5%; in the assay with KM12 colon it was 1.89% (active).

In the case of `CCOC(=O)c1c2c(n3cccc(F)c13)C(=O)c1ncccc1C2=O`, the growth in the assay with T-47D breast was 54.5%; with BT-549 breast, 21.7%; with MDA-MB-435 melanoma, 13.1%; with SW-620 colon, -7.69% (active); with MCF7 breast, -23.1% (active); in the assay with HCT-116 colon, -10.7% (active). The results for the growth with HCC-2998 colon and in the assay with KM12 colon were 25% and 19%, respectively.

With `O=[N+]([O-])c1cccc(-c2nc3cc4nc5ccccc5[nH]c4cc3n2)c1`, the growth is 87.5% with T-47D breast; 102% with BT-549 breast; 112% in the assay on MDA-MB-435 melanoma; 112% in the assay with SW-620 colon; 77.7% with MCF7 breast; 93.1% with HCT-116 colon. For the same compound, the growth with HCC-2998 colon is 112%; in the assay on KM12 colon, 100%.

Regarding `COc1ccc(/C=C(\C#N)n2nnc3cc(F)c(F)cc32)cc1`, the growth in the assay with T-47D breast was 23.1%; with BT-549 breast, 32.2%; with MDA-MB-435 melanoma it was -54% (active); in the assay with SW-620 colon, 14.9%; in the assay with MCF7 breast it was 22.1%; with HCT-116 colon, 28%. For the same compound, the figures for the growth in the assay on HCC-2998 colon and in the assay on KM12 colon were 69.3% and 34%, respectively.

Consider `O=C(Nc1nc2ccc(C(=O)N3CCN(/C=C/c4ccccc4)CC3)cc2s1)c1ccc(NCCc2ccccc2)c([N+](=O)[O-])c1`, for which the growth with T-47D breast was 43.2%; with BT-549 breast, 71.9%; in the assay with MDA-MB-435 melanoma, 55.8%; in the assay on SW-620 colon it was 4.25% (active); in the assay with MCF7 breast, 16%; in the assay with HCT-116 colon, 11.2%. The growth is 76.9% in the assay with HCC-2998 colon and 53.5% with KM12 colon.

As to `COc1cc(/C=C2/C=C(c3ccccc3)N(CCc3ccc(S(N)(=O)=O)cc3)C2=O)cc(OC)c1OC`, the growth in the assay on T-47D breast is 83.5%; in the assay with BT-549 breast, 94.4%; in the assay with MDA-MB-435 melanoma, 106%; in the assay on SW-620 colon, 102%; in the assay with MCF7 breast, 87.8%; in the assay with HCT-116 colon it was 84.7%. For the same compound, the growth with HCC-2998 colon and in the assay on KM12 colon was 105% throughout.

For `O=S(=O)(Nc1ccc(F)cc1F)c1ccc(-c2cnc(C3CC3)o2)cc1`, the growth in the assay with T-47D breast was 31.9%; in the assay on BT-549 breast it was 17.2%; in the assay on MDA-MB-435 melanoma it was -33.8% (active); in the assay with SW-620 colon, 23.7%; in the assay with MCF7 breast, 20.3%; in the assay with HCT-116 colon, 21.2%. In addition, the growth in the assay on HCC-2998 colon was 54.9%; in the assay with KM12 colon, 30.1%.
